Test results: PubChem BioAssay (NCI)
Compounds without any hit were thinned out: in the full panel of roughly 79,000, 15% have a hit. Active and inactive are the calls of the source. Cut-off read from the data, not from the text of the source: active = growth inhibition above about 70%; inactive = the rest.

Test: NCI Yeast Anticancer Drug Screen. Data for the cln2 rad14 strain (AID 165);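 note: 0% = growth equal to vehicle treated cultures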
Settings: S. cerevisiae cln2 rad14 strain, at 50.0 µM (retest, dose inferred, filed as 5.0), stronger effect = higher value
Procedure, shortened: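 Yeast carrying cln2 and rad14 alterations (cell cycle control and DNA damage repair) were exposed to compounds. Growth inhibition was measured against vehicle-treated controls.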

Structure (SMILES) | growth inhibition
S=C(Nc1cc(Cl)cc(Cl)c1)SCc1ccccc1 | 48% (inactive)
CCCOc1cc(C(=O)OCCN(CC)CC)cc(OCCC)c1OCCC | 13% (inactive)
C=C1C(=O)[C@@]23CC[C@H]4[C@@](C)(CCC[C@@]4(C)C(=O)OC)[C@@H]2CC[C@]1(O)C3 | 99% (active)
CCCSc1ncnc2nc(C)[nH]c12 | -1% (inactive)
O=C1C=CC(=O)N1CCCCCCN1C(=O)C=CC1=O | 99% (active)
CCOC(=O)c1[nH]c2c([N+](=O)[O-])cccc2c1[N+](=O)[O-] | 25% (inactive)
CSC(=S)/C(=C/Nc1ncccn1)c1ccccc1 | 62% (inactive)
N#CNc1nc(N)c(-c2ccc(Cl)cc2)c(C(=O)Nc2ccc(Cl)c(Cl)c2)n1 | 1% (inactive)
COc1ccc2c(c1)c(=O)c1c(NCCN(C)C)ccc3nnn2c31 | 37% (inactive)
CCC[CH2][Sn]([S][Sn]([CH2]CCC)([c]1ccccc1)[c]1ccccc1)([c]1ccccc1)[c]1ccccc1 | 83% (active)
CCC1=CCC2C(=O)c3cc4ccccc4cc3C(=O)C2C1 (centres undefined) | 20% (inactive)
Cc1ccccc1NC(=O)C1C(=O)N(c2ccccc2C)C(=O)/C1=N/O (centres undefined) | 6% (inactive)
CCCCc1[nH]ccc2c(C)c3nc4ccccc4c3cc12 | 95% (active)
O=C(O)C(Br)C(Br)C(=O)Nc1ccc(Cl)c(Cl)c1 (centres undefined) | 99% (active)
Cc1cc(C)c2c(c1)sc1nncn12 | 96% (active)
CC(=O)C(C=O)C(C)=O.CC(=O)CC(C)=O.CC(=O)CC(C)=O.[Ru] | 44% (inactive)
COc1ccc(NC(=O)CCC(=O)C(C)C(=O)c2ccccc2)cc1 (centres undefined) | 10% (inactive)
CCCCCCCCCCCCCC(=O)CC(=O)c1c(O)cccc1O | 12% (inactive)
Cc1ccc(NC(=S)SCc2ccco2)cc1Cl | 99% (active)
Cc1nc(N)nn1C | 0% (inactive)

Structure (SMILES) | growth inhibition
Cc1cccc(O)c(=O)c1 | 95% (active)
O=C1C=CC(=O)N1c1ccc(-c2nc3ccccc3o2)cc1 | 96% (active)
NC1=NC(c2ccccc2)CC(c2cc(Cl)cc(Br)c2O)=N1 (centres undefined) | 22% (inactive)
CCCCCCCCCCCc1ccn[nH]1 | 99% (active)
CC(=O)Oc1c(-c2ccccc2)cc([N+](=O)[O-])cc1[N+](=O)[O-] | 59% (inactive)
COc1cccc2c1C1c3ccccc3Sc3cccc(c31)O2 (centres undefined) | -21% (inactive)
O=C1CC(O)C=C1Nc1ccc(Cl)cc1 (centres undefined) | -8% (inactive)
C=CCNC(=S)N/N=C(/c1ccccn1)C(C)C | 28% (inactive)
CCCCCCCCCCCCCCCC[N+](C)(C)c1ccccc1 | 99% (active)
O=C(NC(OCc1ccccc1)(C(F)(F)F)C(F)(F)F)OCc1ccccc1 | 96% (active)
Cc1cc2oc3c(ccc(=O)n3C)c(=O)c2c(C)c1Cl | 13% (inactive)
COc1cc2c(cc1OC)C(=O)C(C)(c1ccccc1)NC2 (centres undefined) | 56% (inactive)
CCC(C)NCCNc1cc(OC)cc2cccnc12 (centres undefined) | -5% (inactive)
CN(C)CCCN=c1c2ccccc2n(O)c2ccccc12 | 20% (inactive)
N#CCc1ccccc1-c1cccc2ccccc12 | 24% (inactive)
CN=C1NS(=O)(=O)c2ccccc21 | 2% (inactive)
COc1cc(CSc2ccc(O)cc2)cc(OC)c1OC | 4% (inactive)
CN(C)CCCNc1c2ccccc2nc2cccc([N+](=O)[O-])c12 | 99% (active)
CCCCCCCCCCCCCCCc1ncc(C)[nH]1 | 98% (active)
